HT1080NT lethal: kills 2HG-producing HT-1080-NT fibrosarcoma cells. HT-1080-NT fibrosarcoma viability, CellTiter-Glo ATP luminescence, 48 h. Potency, µM (doses to about 46.1 µM), for the others: top-dose activity, negative = less viability, actives largely listed as cytotoxic. 1.6% of 360,000 active;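 also: NT is the 2HG producing partner of a matched IDH1 knockdown line; potency is read from the fitted curve at half-maximal effect; 0% = DMSO-treated cells and -100% = media-only wells without cells; nearly all actives have a fitted effect of over 55% in size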
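Viability by CellTiter-Glo luminescence after 48 h compound exposure at 37C of HT-1080-NT cells (750/well, RPMI, 5% FBS). % activity scaled between DMSO wells and medium-only wells, then curve-fitted and categorized by curve class.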
HT1080 IDH1KD tx: HT-1080 IDH1 knockdown cell toxicity (counter line) | HT-1080 IDH1 knockdown viability, ATP luminescence, 48 h | AID 686971 | 2% of 360,000 active | Potency, µM (titrated, usually from 46.1 µM), inactives show top-dose activity, negative = toxicity, usual class: cytotoxic;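 also: potency is read from the fitted curve at half-maximal effect; 0% = DMSO wells and -100% = cell-free medium wells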
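% activity derives from luminescence (CellTiter-Glo), normalised to DMSO and no-cell wells. HT-1080-IDH1KD cells, 750/well, had 48 h compound exposure at 37 °C.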
IL-1B inflam inh: blocks inflammasome-driven IL-1 beta release. activity change, % at 57.5 µM. 4.7% of 360,000 active. THP-1 LPS/ATP IL-1B secretion, AlphaLISA, 16 h; stronger effect = lower value. AID 743279; in the data active = activity change below about -50%; inconclusive = mostly about -30% to -49%
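THP-1 cells pretreated 1 hr with compounds (up to 57.5 uM final), then stimulated with LPS (250 ng/mL final) plus ATP (1.25 mM final); secreted IL-1B measured by AlphaLISA after 16 hr, decreased signal indicating inhibition.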
TDP1 cell CPT: DT40-hTDP1 cell growth loss with CPT; Potency, µM (titrated, usually from 46.2 µM), for the others: at the top dose activity change, negative = growth inhibition, hits mostly inhibitors; 12% of 420,000 active; chicken DT40 Tdp1-/-;hTDP1 cells + 20 nM CPT, ATP luminescence, 48 h; AID 686979; also: potency is read from the fitted curve at half-maximal effect; nearly all actives have a fitted effect of over 55% in size
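Chicken DT40 Tdp1-/- cells stably complemented with human TDP1 were seeded at 400 cells/well in medium containing 20 nM camptothecin, exposed to pin-transferred compounds, and grown at 37 °C for at least 48 hr. Viability was read as ATP luminescence.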
TDP1 cell noCPT: qHTS for Inhibitors of human tyrosyl-DNA phosphodiesterase 1 (TDP1): qHTS in cells in absence of CPT. DT40 Tdp1-/- hTDP1 cells, no CPT, ATP luminescence, 48 h. Potency, µM (titrated, usually from 46.2 µM), without a hit: at the top dose activity change, negative = growth inhibition, usual class: inhibitors. 15% of 420,000 active. AID 686978, 2013; also: potency is read from the fitted curve at half-maximal effect; nearly all actives have a fitted effect of over 55% in size
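Stably hTDP1-transfected Tdp1-null chicken DT40 cells were treated with library compounds minus camptothecin and grown for at least 48 hr at 37 °C, after which cellular ATP was quantified by luminescence.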
Active calls of the source: *; i = inactive; ? = inconclusive; . = no result shown; [ ] = dose if it differs, or a comment. An excerpt weighted towards active compounds, which were near 19% of everything screened. Unless noted, calls follow the shape of the dose curve; as a rule, active = well fitted curve in the direction sought with a large enough effect; inconclusive = small, poorly fitted or top-dose-only effect, or another doubt; inactive = no such curve, though single readings can be large; an effect the other way counts as inactive or inconclusive. Unless noted, % is scaled to controls: 0 for no effect and ±100 for the full control effect.

SMILES	HT1080NT lethal	HT1080 IDH1KD tx	IL-1B inflam inh	TDP1 cell CPT	TDP1 cell noCPT
Cc1[nH]n(-c2ccccc2)c(=O)c1N=Nc1c(O)cc(S(=O)(=O)N(C)C)c2ccccc12	?	9.2µM*	120	6.5µM*	6.5µM*
COC(=O)c1nnn(-c2ccsc2C(=O)OC)c1C(=O)OC	11%	7%	-29	4%	7%
COc1ccc(Cc2nc3ccc(C(=O)NCc4cc(C)no4)cc3o2)cc1OC	-9%	-3%	25	?	?
Cc1c(C(=O)N2CCC(C)CC2)sc2ncnc(N3CCN(c4ccccc4)CC3)c12	-1%	-4%	-27	-5%	-29%
CN(C)c1ccc(NC(=O)Nc2cccc(Cl)c2)cc1	?	-10%	?	-15%	?
O=C(COC(=O)C1=COCCO1)NCc1ccc(Cl)cc1Cl	-1%	-2%	4	0%	-9%
CSc1ccc(CCNc2ncnc3onc(-c4ccc(Cl)cc4)c23)cc1	.	.	.	16µM*	10µM*
COc1ccc(-c2nc(CNS(=O)(=O)c3cccc(F)c3)cs2)cc1	.	.	.	-76%	15µM*
CCOC(=O)C1=C(C)NC(C)=C(C(=O)OCC)C1C(=O)OCC(=O)NCCc1ccccc1	-2%	1%	-55*	?	26µM*
CC(=O)c1ccc(NC(=S)Nc2ccc(Br)c(Cl)c2)cc1	-18%	-28%	?	?	?
O=C(NC(=S)NNC(=O)c1ccccc1O)c1cccs1	?	-21%	20	23µM*	26µM*
COC(=O)Cn1c(=NC(=O)c2ccc(S(=O)(=O)N3CCc4ccccc4C3)cc2)sc2cc(OC)ccc21	2%	-3%	6	-27%	-24%
COc1ccc(CCC(=O)Nc2ncc(C)s2)cc1OC	4%	7%	5	-14%	5%
COc1ccc(CN2CC(=O)N(c3cccc(Cl)c3)C2=S)cc1OC	-6%	-18%	-8	-77%	15µM*
O=C(Nc1cccc([N+](=O)[O-])c1)Nc1cccs1	2%	4%	?	23µM*	?
Cc1ccc(S(=O)(=O)N2C[C@H]3C(=O)C[C@@H]4C(=O)N(c5ccccc5)C(=O)[C@@H]4[C@@H]3C[C@H]2c2cccs2)cc1	8%	11%	0	-21%	-6%
COc1cccc(OC)c1C(=O)NC(=O)Nc1c(C)cccc1C	-1%	3%	-2	1%	19%
O=C(CSc1nccn1Cc1ccc(F)cc1)Nc1ccc2c(c1)OCO2	.	.	.	?	-12%
CCOc1ccc(C(C(=O)NC2CCCC2)N(C(=O)CNC(=O)c2ccco2)c2cccnc2)cc1 (stereo unspecified)	12%	21%	-3	-4%	-5%
COc1cccc(NC(=O)CSc2nc(=O)n(Cc3ccccn3)c3c2CCC3)c1	.	.	.	7%	-28%
CC1(C(=O)NS(=O)(=O)c2ccccc2Cl)CCN1C(=O)C1(c2ccc(Cl)cc2)CC1 (stereo unspecified)	8%	9%	24	1%	-22%
C#CCN1c2ccccc2Sc2cccnc21	-2%	?	2	10%	-14%
CN(Cc1ccccc1)S(=O)(=O)c1cn(C)cn1	1%	2%	9	7%	-2%
CCCN1CCN(CCCNC(=O)C2CCCN(c3nc4ccc(OCC)cc4s3)C2)CC1 (stereo unspecified)	12%	3%	9	-8%	-1%
Cc1ccc(C)c(N2CCN(c3c(CN4CCCC4)c(=O)oc4ccccc34)CC2)c1	.	.	.	21µM*	26µM*
SMILES	HT1080NT lethal	HT1080 IDH1KD tx	IL-1B inflam inh	TDP1 cell CPT	TDP1 cell noCPT
CCCCNc1c(-c2ccc(OC)c(SC3CCCCC3)c2)nc2ccc(Cl)cn12	10%	-3%	-27	21µM*	23µM*
COc1ccc(S(=O)(=O)N2CCCCC2)cc1NC(=O)CSc1nnc(C2CC2)n1C	-6%	-1%	-1	-26%	15%
O=C(CSc1nc2ccccc2c(=O)n1-c1ccccc1Cl)Nc1cccc(S(=O)(=O)N2CCOCC2)c1	-6%	-9%	-12	15µM*	?
O=C(C1CCCN(S(=O)(=O)c2ccccc2)C1)N1CCCCC1 (stereo unspecified)	8%	2%	43	-22%	-7%
CC1CN(C(=O)CCC(=O)NCCCN2C(C)CCCC2C)c2ccccc2O1 (stereo unspecified)	5%	3%	-18	0%	-13%
NC(Cc1ccc(C(F)(F)F)cc1)c1csc(Nc2cc(NCc3ccco3)ncn2)n1 (stereo unspecified)	23µM*	16µM*	?	21µM*	16µM*
CC(=O)N1N=C(N)SC1c1ccc(Cl)c(Cl)c1 (stereo unspecified)	-2%	-11%	-14	-25%	?
COCCN(CCOC)c1nc(-c2ccccc2)nc2ccccc12	0%	-3%	?	?	?
Cc1ccc(/C=N/Nc2nc3ccccc3[nH]2)s1	1%	-7%	-108*	15µM*	?
CC(=O)CC(=O)Nc1ncccn1	17%	10%	-1	5%	-16%
Cc1nn(-c2ccccc2)c(N2CCCC2)c1/C=N/Nc1ccc(S(=O)(=O)Nc2ccccc2)cc1[N+](=O)[O-]	-16%	-7%	33	5.8µM*	7.3µM*
O=C(C[n+]1cc(-c2ccccc2)n2c1CCC2)N1c2ccccc2Sc2ccccc21	1%	-23%	i	5.2µM*	2.6µM*
O=C(c1ccco1)N1CCN(C(=O)C2CCN(S(=O)(=O)Cc3ccccc3)CC2)CC1	-1%	11%	3	-14%	-11%
COC(=O)c1c(NC(=O)COc2ncnc3ccccc23)sc(C)c1C	0%	1%	1	?	26µM*
O=C(CN1C(=O)S/C(=C\c2ccccc2F)C1=O)NC1C=CS(=O)(=O)C1 (stereo unspecified)	0%	-17%	-70*	15µM*	?
CCS(=O)(=O)N1CCc2cc(C(=O)Nc3cccc(C(C)=O)c3)ccc21	.	.	.	?	18µM*
Cc1cccc(OCC(=O)O/N=C(\N)c2ccncc2)c1	-1%	0%	3	3%	-3%
Cc1c(NC(=O)COC(=O)c2ccc(F)c(S(=O)(=O)N3CCOCC3)c2)c(=O)n(-c2ccccc2)n1C	10%	8%	-9	-8%	-2%
COc1ccc(-c2nc(CNS(=O)(=O)c3ccc(F)cc3)cs2)cc1	.	.	.	?	18µM*
Cc1ccc(-c2nnc3ccccc3c2C(=O)Nc2ccc(F)cc2)cc1	.	.	.	?	-23%
Cc1ccc(CNC(=O)Cn2cnc3c(OCc4ccccc4)ncnc32)o1	-1%	-9%	23	?	?

Screening results as filed in PubChem.
